The target of experiment [1] is Calcium and integrin-binding protein 1 (Homo sapiens) (UniProt Q99828). Description: Primary qHTS for Identification of Calcium Integrin Binding Protein 1 (CIB1) Competitor (AID 1508620).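 Also: GST tagged CIB1 binding a fluorescein labelled alphaIIb integrin peptide tracer; top concentration of the series differs between compounds; % is scaled to controls: 0 for no effect and ±100 for the full control effect.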 The method in brief:
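Fluorescence polarization competition: GST-tagged CIB1 (1 uM final) preincubated with compound 15 min at room temperature, then FITC-labelled alphaIIb peptide (100 nM final) added. After 15 min at room temperature, polarization read at Ex 480/Em 540.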
(In qHTS, concentration-response curves come from the screen itself.)

Experiment [2] deals with Phospholipid hydroperoxide glutathione peroxidase GPX4 (Homo sapiens) (UniProt P36969). Kind of experiment: Primary qHTS Assay for Inhibitors of Recombinant Selenoprotein Glutathione Peroxidase 4 (GPX4) (AID 1845192). Also: % is scaled to controls: 0 for no effect and ±100 for the full control effect; nearly all actives have a fitted effect of over 65% in size. Put shortly: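 GR-coupled assay: recombinant GPX4 preincubated 30 min with compound at room temperature; final 200 nM GPX4, 1 mM GSH, 0.5 mM cumene hydroperoxide, 0.5 mM NADPH, 100 nM GR, 0.01% BSA, pH 7.5 Tris. NADPH fluorescence (340/450 nm) read at 0 and 15 min.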
Sequence of Phospholipid hydroperoxide glutathione peroxidase GPX4 (Homo sapiens) (P36969 whole entry, looked up): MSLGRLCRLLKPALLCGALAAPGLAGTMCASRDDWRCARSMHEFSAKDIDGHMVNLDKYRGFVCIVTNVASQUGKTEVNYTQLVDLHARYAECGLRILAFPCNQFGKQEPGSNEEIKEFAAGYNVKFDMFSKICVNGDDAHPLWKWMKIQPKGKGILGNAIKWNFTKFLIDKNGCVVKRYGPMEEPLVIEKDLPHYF

Experiment [3] deals with Luciferin 4-monooxygenase (Photinus pyralis) (UniProt P08659). Kind of experiment: Primary firefly luciferase (FLuc) qHTS assay for identification of artifact compounds. (AID 1845220). Also: nearly all actives have a fitted effect of over 60% in size. As to conditions: outcome: dose series up to 54.1 µM unless noted. Put shortly: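 D-luciferin and ATP (10 uM each, final) in Tris acetate buffer pH 7.6 were incubated with compounds for 15 min at room temperature. The reaction was started with 10 nM Photinus pyralis luciferase and luminescence read after 5 min. Percent inhibition was fitted to a 4-parameter Hill equation.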

Experiment [4] relates to Nanoluciferase (engineered Oplophorus gracilirostris luciferase). Description: Primary Nanoluciferase (NLuc) qHTS assay for identification of artifact compounds. (AID 1845222).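 Also: 0% = DMSO and -100% = no enzyme.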 The method in brief:
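Diluted conditioned medium from NLuc-expressing S16 cells treated with compounds for 15 min at room temperature, then Nano-Glo substrate added; luminescence read after 5 min. Percent inhibition versus no-enzyme and DMSO controls fitted to 4-parameter Hill equation.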

Experiment [5] deals with CRL-7250. Description: Cytotoxic Profiling of Annotated Libraries Using Quantitative High-Throughput Screening (AID 1296008). Also: nearly all actives have a fitted effect of over 60% in size. Also: potency is read from the fitted curve at half-maximal effect. As to max response: % is scaled to controls: 0 for no effect and ±100 for the full control effect. As to conditions: Five cell lines viability, CellTiter-Glo ATP luminescence, 48-72 h; max response: stronger effect = lower value. The method in brief:
(§1)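 Cells exposed to compounds for 48 or 72 hr at 37 degrees Celsius. Viability read as ATP-coupled luminescence with CellTiter-Glo after 10 min at room temperature.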
On the technique in general: Cellular ATP, detected with luciferase, serves as a proxy for viable cell number.

Experiment [6] concerns HEK293. The description is as above. The conditions noted are these: Five cell lines viability, CellTiter-Glo ATP luminescence, 48-72 h; max response: stronger effect = lower value. The method in brief: as §1
Experiment [7] has as its system HaCat. Described as above. The conditions noted are these: Five cell lines viability, CellTiter-Glo ATP luminescence, 48-72 h; max response: stronger effect = lower value. The method in brief: as §1
In experiment [8] the test system is C33A. Description: Primary qHTS to identify gynecologic anti-cancer compounds using libraries of approved drugs and bioactive compounds (AID 1345084). Also: nearly all actives have a fitted effect of over 55% in size. Also: potency is read from the fitted curve at half-maximal effect. The conditions noted are these: Gynecologic cancer cell panel viability, ATPlite luminescence, 48 h; series mostly up to 57.5 µM. Put shortly:
(§2)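 Five-point cytotoxicity, 48 h drug exposure at 37 C, 5% CO2, on cells seeded 16 h beforehand. ATP content read by ATPlite luminescence.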

Experiment [9] relates to JEG-3. Described as above. As to conditions: Gynecologic cancer cell panel viability, ATPlite luminescence, 48 h; series mostly up to 57.5 µM. Put shortly: as §2
The subject of experiment [10] is OV90. The experiment is described as above. The conditions noted are these: Gynecologic cancer cell panel viability, ATPlite luminescence, 48 h; series mostly up to 57.5 µM. The method in brief: as §2
Experiment [11] concerns Tov-21-G. The description is as above. As to conditions: Gynecologic cancer cell panel viability, ATPlite luminescence, 48 h; series mostly up to 57.5 µM. The method in brief: as §2
Experiment [12] is described as follows: Primary qHTS for inhibitors of nuclear receptor binding SET domain protein 2 (NSD2) in an isogenic RCH-ACV NSD2 p.E1099K mutant (9B) (AID 1645876). Also: nearly all actives have a fitted effect of over 70% in size. Also: potency is read from the fitted curve at half-maximal effect.
Experiment [13] deals with NIH3T3. Kind of experiment: Cytotoxic Profiling of Annotated Libraries Using Quantitative High-Throughput Screening (AID 1296008). Also: nearly all actives have a fitted effect of over 60% in size. Also: potency is read from the fitted curve at half-maximal effect. As to max response: % is scaled to controls: 0 for no effect and ±100 for the full control effect. As to conditions: Five cell lines viability, CellTiter-Glo ATP luminescence, 48-72 h; max response: stronger effect = lower value. Put shortly: as §1
For experiment [14], the system named is CAOV3. Description: Primary qHTS to identify gynecologic anti-cancer compounds using libraries of approved drugs and bioactive compounds (AID 1345084). Also: nearly all actives have a fitted effect of over 55% in size. Also: potency is read from the fitted curve at half-maximal effect. As to conditions: Gynecologic cancer cell panel viability, ATPlite luminescence, 48 h; series mostly up to 57.5 µM. The method in brief:
as §2

Experiment [15] relates to CASKI. Described as above. As to conditions: Gynecologic cancer cell panel viability, ATPlite luminescence, 48 h; series mostly up to 57.5 µM. The method in brief:
as §2

Experiment [16] concerns Es-2. Described as above. The conditions noted are these: Gynecologic cancer cell panel viability, ATPlite luminescence, 48 h; series mostly up to 57.5 µM. Put shortly: as §2
The test system of experiment [17] is Hek293T. Described as above. The conditions noted are these: Gynecologic cancer cell panel viability, ATPlite luminescence, 48 h, control line for the selectivity index; series mostly up to 57.5 µM. Put shortly:
as §2

Experiment [18] has as its system PA-1. The experiment is described as above. As to conditions: Gynecologic cancer cell panel viability, ATPlite luminescence, 48 h; series mostly up to 57.5 µM. Put shortly: as §2
Experiment [19] has as its system Tov112D. The experiment is described as above. As to conditions: Gynecologic cancer cell panel viability, ATPlite luminescence, 48 h; series mostly up to 57.5 µM. Put shortly:
as §2

Experiment [20] is described as follows: P-glycoprotein substrates identified in KB-8-5-11 adenocarcinoma cell line, qHTS therapeutic library screen (AID 1346987). Also: nearly all actives have a fitted effect of over 65% in size. The method in brief:
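KB-8-5-11: colchicine-selected sub-line of KB-3-1 over-expressing P-gp; assay medium lacked colchicine. 72 h drug exposure at 37 degree C, CellTiter-Glo.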

Structures are written as SMILES. “And” between values parts separate entries of the source, which are not always exact repeats. Identical values can stand only once. Unmarked numbers belong to inactive results. Inconclusive results are not listed. The source made the active and inactive calls. Calls follow the shape of the dose curve; as a rule, active = well fitted curve in the direction sought with a large enough effect; inconclusive = small, poorly fitted or top-dose-only effect, or another doubt; inactive = no such curve, though single readings can be large; an effect the other way counts as inactive or inconclusive.

Sequence of Calcium and integrin-binding protein 1 (Homo sapiens) (Q99828 whole entry, looked up): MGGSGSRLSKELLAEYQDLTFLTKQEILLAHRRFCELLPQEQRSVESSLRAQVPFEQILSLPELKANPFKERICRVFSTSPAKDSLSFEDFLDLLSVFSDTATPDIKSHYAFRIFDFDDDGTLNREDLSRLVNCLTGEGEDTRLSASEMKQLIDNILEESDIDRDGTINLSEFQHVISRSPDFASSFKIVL

In the case of `C[C@@H]1CN(Cc2ccc(F)cc2)CCN1C(=O)COc1ccc(Cl)cc1NC(N)=O`, the Potency entry in experiment [1], in experiment [2], in [4], in [9] and in experiment [11] was “inactive” each time. Further, the call in [3] was inactive. For the same compound, the Potency was 731 nM (active) in experiment [5], 1300 nM (active) in experiment [6], 2510 nM (active) in [8] and 8910 nM (active) in [10]. The max response in experiment [7] was -27%.

Consider `CNC(=O)c1cc(C#N)cc(C)c1NC(=O)c1cc(Br)nn1-c1ncccc1Cl`, for which the Potency entry in experiment [1], in experiment [12], in experiment [2], in experiment [4], in experiment [8] and in [14] was “inactive” throughout. The Potency entry in experiment [15], in [16], in experiment [17], in [9], in [10] and in experiment [18] was “inactive” each time. The Potency entry in experiment [11] and in experiment [19] was “inactive” throughout. Moreover, the compound was classed as inactive in [3]. Also, the max response in [5] was 0.534%; in [7], -17.6%; in experiment [13], -18.9%. In [6], the Potency is 13000 nM (active).

In the case of `Cc1sc2c(c1C)C(c1ccc(Cl)cc1)=N[C@@H](CC(N)=O)c1nnc(C)n1-2`, the Potency entry in [1], in experiment [2], in [4], in [8], in experiment [15] and in experiment [9] was “inactive” each time. The Potency in [12] is 64.9 nM (active) and 132 nM (active); in experiment [5], 366 nM (active); in experiment [6], 259 nM (active). Moreover, the result in experiment [3] was inactive. In experiment [7], the max response is -29.9%.

For the compound `CN1CCN(c2nc3ccccc3nc2Cl)CC1`, the Potency entry in experiment [20], in [1], in experiment [12], in experiment [2], in experiment [8] and in experiment [14] was “inactive” in each case. Further, the Potency entry in [15], in [16], in experiment [17], in [9], in [10] and in experiment [18] was “inactive” in each case. In addition, the Potency result in experiment [11] and in experiment [19] was “inactive” each time. Besides, the compound was called inactive in experiment [3], in experiment [6] and in experiment [13]. The max response in experiment [5] was -8.1%.

Regarding `COCC(C(=O)OC1CC2CCC(C1)N2C)c1ccccc1` (stereo not drawn), the Potency result in experiment [20], in [1], in experiment [12], in [2], in [4] and in experiment [8] was “inactive” throughout. Moreover, the Potency entry in experiment [14], in experiment [15], in experiment [16], in experiment [17], in [9] and in [10] was “inactive” throughout. In addition, the Potency result in [18], in experiment [11] and in [19] was “inactive” each time. Also, the result in experiment [3] and in [7] was inactive. Also, the values for the max response in [5], in [6] and in experiment [13] were -5.38%, -0.619% and 3.79%, respectively.

Consider `C=C1C[C@]2(O)[C@@]3(C)CCC(=O)C(C)(C)C3=C(O)C(=O)[C@@]2(C)[C@@H]2C(=O)O[C@@](C)(C(=O)OC)C(=O)[C@@]12C`, for which the Potency entry in experiment [20], in experiment [1], in experiment [12], in [2], in experiment [4] and in experiment [8] was “inactive” each time. Moreover, the Potency result in experiment [14], in [15], in experiment [16], in experiment [17], in experiment [9] and in experiment [10] was “inactive” each time. For the same compound, the Potency result in experiment [18], in experiment [11] and in experiment [19] was “inactive” in each case. The compound was classed as inactive in experiment [3] and in experiment [6]. In addition, the max response was 2.22% in experiment [5] and 1.84% in experiment [13].

These data come from PubChem BioAssay (NCATS).
